Compound activity deposited in PubChem BioAssay by National Center for Advancing Translational Sciences (NCATS).
An excerpt weighted towards active compounds, which were near 11% of everything screened.
HPGD inh: HPGD (human) dehydrogenase inhibition | P15428 | purified HPGD, NADH fluorescence kinetic, PGE2 substrate | Potency, µM, usual class: inhibitors | 150,000 tested, 4.3% active
Target sequence (P15428 whole entry, looked up): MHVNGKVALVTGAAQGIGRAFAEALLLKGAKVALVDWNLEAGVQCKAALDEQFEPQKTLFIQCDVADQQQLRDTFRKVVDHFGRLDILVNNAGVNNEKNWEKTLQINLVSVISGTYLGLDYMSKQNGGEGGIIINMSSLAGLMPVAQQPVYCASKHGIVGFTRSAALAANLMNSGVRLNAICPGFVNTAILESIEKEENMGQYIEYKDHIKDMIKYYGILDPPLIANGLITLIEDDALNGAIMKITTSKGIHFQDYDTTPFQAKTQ
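20 nM HPGD preincubated 15 min at room temperature with compound in 50 mM Tris-HCl pH 8, 0.01% Tween 20. Started with 1 mM NAD+ and 30 uM prostaglandin E2; NADH fluorescence (360/450 nm) read 5 times over 30-s intervals, last minus first.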
PNC assembly inh: inhibitors of perinucleolar compartment assembly. PC3M PTB-GFP, PNC prevalence imaging, 16 h; active compounds read low. activity change (PNC), negative = inhibition, % at 10 µM. 140,000 tested, 3.1% active;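 active means readout at or below -70, meaning at least 70% loss of cells showing the perinucleolar compartment, a nuclear body marking cancer cells; inconclusive means readout between -30 and a set limit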
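PC3M cells stably expressing PTB-GFP, 750–1000 cells/well, treated 16 h at 37 °C with compound (23 nl of library stock), in duplicate. After paraformaldehyde fixation and Hoechst stain, imaged at 20x; PNC prevalence scored by image analysis.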
ALDH1A1 block: blocks purified human ALDH1A1 activity | AID 1030 | 220,000 tested, 7.3% active | Potency, µM (doses to about 75.3 µM), usual class: inhibitors | P00352 | Purified ALDH1A1, NADH fluorescence, propionaldehyde substrate
Large screens that a line does not name were inactive. Unless noted, the call rests on the fitted dose curve; in most records, active means well fitted inhibition curve with a large enough effect (not every such curve was filed as active); inconclusive means small, poorly fitted or top-dose-only effect, or another doubt; inactive means no such curve, though single readings can be large or run the other way.

COC(=O)COC(=O)c1ccc(Oc2nc(OC)nc(N(C)C)n2)cc1	none
O=C(NCc1ccco1)c1sc(=S)n2c1[nH]c(=O)c1ccccc12	none (no result: HPGD inh)
Cc1ccc(OS(=O)(=O)c2cn(C)c(=O)n(C)c2=O)cc1C	none (no result: HPGD inh, PNC assembly inh)
O=C1CC(c2ccccc2)CC(O)=C1C=NCCN1CCN(Cc2ccccc2)CC1 (stereo unspecified)	none (no result: HPGD inh, PNC assembly inh)
CC(C)(C)C(=O)CSc1nnc(Nc2ccccc2)s1	none (no result: HPGD inh, PNC assembly inh)
CCOC(=O)c1c(NC(=O)c2cccnc2)sc(C(C)=O)c1C	HPGD inh 13µM, ALDH1A1 block inconclusive
CCC(=O)NC(=S)Nc1ccccc1C(=O)OC	none
COc1ccc(Cl)cc1NC(=O)CCc1ccccc1	none
COC(=O)N1[C@H]2CC[C@@]3(C)CC(=O)C[C@]1(C)C3c1ccccc12	none (no result: PNC assembly inh)
N#CC1=C(N)OC2=C(CCc3ccccc32)C1c1ccccc1 (stereo unspecified)	PNC assembly inh -82.6, ALDH1A1 block inconclusive
Cn1cccc1/C=N/n1c(-c2ccc(C(C)(C)C)cc2)n[nH]c1=S	HPGD inh 11.2µM, ALDH1A1 block inconclusive
Cc1cccc(Nc2nc(N)nc(CN3CCN(c4ccccc4)CC3)n2)c1	none
NC(=O)C1c2ccccc2CSc2ccccc21 (stereo unspecified)	ALDH1A1 block inconclusive
CN(c1ccc(C(=O)NCc2ccco2)cc1)S(C)(=O)=O	none
CC1(C)CC(N(Cc2ccco2)C(=O)Cc2ccccc2)CCO1 (stereo unspecified)	none
CC(C)C1Oc2ccccc2N(CC(=O)N(Cc2ccncc2)Cc2ccco2)C1=O (stereo unspecified)	PNC assembly inh inconclusive
O=C(c1ccccc1)C1C(=O)c2ccccc2C1=O	none
N#CC(Cc1ccc(O)c(O)c1)C(=O)N1CCc2ccccc21 (stereo unspecified)	HPGD inh 28µM, ALDH1A1 block 8.9µM (no result: PNC assembly inh)
O=S(=O)(/N=C(/Nc1ccccn1)c1ccccc1)c1ccccc1	PNC assembly inh inconclusive
COc1ccc(-c2cc(-c3ccc(OC)cc3)nc(-c3ccc4c(c3)NC(=O)CO4)c2)cc1	ALDH1A1 block inconclusive
O=C(NN1CCOCC1)c1cccc(COc2cccc(Br)c2)c1	none (no result: HPGD inh, PNC assembly inh)
Cc1ccc(-c2cc(C(=O)N3CCOCC3)c3ccccc3n2)cc1	HPGD inh inconclusive, PNC assembly inh -98, ALDH1A1 block inconclusive
CCN(C(=O)/C=C/c1ccc2c(c1)OCO2)c1ccccc1	HPGD inh 28µM, PNC assembly inh -84
O=C(Nc1ccc(S(=O)(=O)NCC2CCCO2)cc1)c1ccccc1 (stereo unspecified)	none (no result: HPGD inh, PNC assembly inh)
O=C(O)COc1ccccc1/C=C1\SC(=S)N(/N=C/c2ccccc2O)C1=O	HPGD inh 8.91µM, ALDH1A1 block inconclusive
CCOc1ccc2ccccc2c1/C=N/n1cncn1	HPGD inh 32µM, ALDH1A1 block inconclusive
Cc1cccc(CSc2nnc(-c3cccs3)n2Cc2ccco2)c1	none
COc1cc(Cl)c(C)cc1NC(=O)CSc1ccc(C)cc1	none
COC(=O)c1sc2ccccc2c1-n1cccc1C(=O)C(=O)Nc1ccccc1	none
CCCS(=O)(=O)NCCc1cc2c(OC)ccc(OC)c2[nH]c1=O	ALDH1A1 block inconclusive
NNC(=O)c1ccc(COc2ccc3c(c2)CCC3)cc1	PNC assembly inh inconclusive, ALDH1A1 block 7.94µM
Cc1oc(CC(C)C)cc1C(=O)NCCCC(=O)O	none (no result: HPGD inh, PNC assembly inh)
COc1cc(C(=O)N2CCN(c3ccc(C)cc3C)CC2)cc(OC)c1OC	PNC assembly inh -119
O=C(Cc1ccc(F)cc1)Oc1ccc(C(=S)N2CCCC2)cc1	none
O=C1CN(c2nnnn2-c2ccccc2)CCN1	none
N=C1S/C(=C\c2cn[nH]c2-c2ccc(F)cc2)C(=O)N1c1ccccc1F	HPGD inh 13µM, PNC assembly inh inconclusive
CCOC(=O)COc1ccc(Br)cc1/C=C\c1[nH]c(=O)[nH]c(=O)c1[N+](=O)[O-]	HPGD inh 16µM, ALDH1A1 block inconclusive
CC(C)C1O[C@H](/C=C\c2ccccc2)OCC1(C)C (stereo partly specified)	ALDH1A1 block inconclusive (no result: PNC assembly inh)
O=[N+]([O-])c1ccc(-n2nnnc2CN2CCCCC2)cc1	ALDH1A1 block 20µM (no result: HPGD inh, PNC assembly inh)
Cc1c(N=NC2=C(O)CCCC2=O)c(=O)n(-c2ccccc2)n1C	ALDH1A1 block 12.6µM (no result: HPGD inh, PNC assembly inh)
COC(=O)CN=Cc1c(C)[nH]n(-c2ccccc2)c1=O	none (no result: HPGD inh, PNC assembly inh)
O=C1C=C(Nc2ccccc2)c2ccccc2C1=O	none (no result: HPGD inh, PNC assembly inh)
Nc1nc(SCC(=O)NCCC(c2ccccc2)c2ccccc2)n[nH]1	none
